38 compounds from the supplement of paper PMC4894684 can be followed below.

Counter-ions that a name gives are not always drawn. ± gives the standard deviation of the averaged measurements.

The assay deals with Toxoplasma gondii RH (in HFF). Description: parasite growth relative to the screen mean (all compounds = 100%); higher = less inhibition of parasite growth. As to conditions: 5 µM; 72 h; oxygen 21 %. The method, boiled down:
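Parasite growth was reported relative to the screen mean. In that scale, the mean of all compounds equals 100%, and values are averaged over two screens. Compounds from 10 mM DMSO stocks were pin-transferred to 5 µM final onto confluent human foreskin fibroblasts in 96-well plates, infected within 2 h with RH β-Gal–GFP Toxoplasma (MOI 1:5) and grown 72 h at 21% O2, with parasite number read by a CPRG β-Gal assay against in-plate standard curves. Uninfected host-cell viability was checked with CellTiter-Blue.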
Turning to `Cc1ccc(NC(=O)C(C)C)cc1C1CCN(Cc2ccc(Oc3ccc(F)c(F)c3)cc2)CC1`, the parasite growth is less than 0%.

As to `O=C1NC(=O)c2cc(Nc3ccc(F)cc3)c(Nc3ccc(F)cc3)cc21`, the parasite growth is 171 ± 51%.

`Cn1cc(C(=O)OCC2CCN(CCNS(C)(=O)=O)CC2)c2ccccc21` returned a parasite growth of 123 ± 3.8%.

For `CCN(CC)CCOCCOC(=O)C1(c2ccccc2)CCCC1` [Carbetapentane citrate], the parasite growth was 137 ± 18%.

Turning to `CC(=O)N(OCc1ccccc1)[C@H]1c2cc(C#N)ccc2OC(C)(C)[C@H]1O`, the parasite growth was 112 ± 33%.

In the case of `O=C(O)c1ccc(C=C2SC(=S)N(c3cccc(C(F)(F)F)c3)C2=O)cc1`, the parasite growth was 109 ± 36%.

As to `Cc1cccc(C)c1OCC(C)N` (stereo not drawn) [Mexiletine hydrochloride], the parasite growth was 141.59 ± 0.025%.

The compound `CN1CCN(C(=O)c2nc3ccc(Cl)cc3[nH]2)CC1` displayed a parasite growth of 133 ± 14%.

In the case of `O=C(O)c1cccnc1C(=O)O` [Quinolinic acid], the parasite growth came to 125 ± 12%.

Regarding `COC(=O)[C@@H]1[C@H]2C[C@H]3c4[nH]c5ccccc5c4CCN3C[C@@H]2CC[C@@H]1O` [Yohimbine hydrochloride], the parasite growth is 184 ± 33%.

The compound `COc1ccc(CCN(C)CCCN2CCc3cc(OC)c(OC)cc3CC2=O)cc1OC` [Zatebradine hydrochloride] returned a parasite growth of 103 ± 1.8%.

`OC[C@H]1NC[C@@H](O)[C@@H](O)[C@@H]1O` [1-Deoxymannojirimycin hydrochloride] had a parasite growth of 141 ± 9.1%.

The compound `CN1CCN2c3ncccc3Cc3ccccc3C2C1` (stereo not drawn) [Mirtazepine] displayed a parasite growth of 92.3 ± 34%.

In turn, `CNCCCC12CCC(c3ccccc31)c1ccccc12` [Maprotiline hydrochloride] displayed a parasite growth of 54.1 ± 17%.

`Cc1ccc(C(=O)Nc2ccc(S(=O)(=O)O)c3cc(S(=O)(=O)O)cc(S(=O)(=O)O)c23)cc1NC(=O)c1cccc(NC(=O)Nc2cccc(C(=O)Nc3cc(C(=O)Nc4ccc(S(=O)(=O)O)c5cc(S(=O)(=O)O)cc(S(=O)(=O)O)c45)ccc3C)c2)c1` [Suramin hexasodium salt] came in with a parasite growth of 90 ± 22%.

`CCCCC[C@H](O)/C=C/[C@H]1[C@H](O)CC(=O)[C@@H]1CCCCCCC(=O)O` [Alprostadil]: the parasite growth came to 140 ± 6%.

In the case of `CC(O)(C(=O)Nc1ccc(S(=O)(=O)c2ccccc2)cc1)C(F)(F)F` (stereo not drawn), the parasite growth was determined as 59.3 ± 19%.

As for `CC1=C(/C=C/C(C)=C/C=C/C(C)=C/C(=O)Nc2ccc(O)cc2)C(C)(C)CCC1` [Fenretinide], the parasite growth turned out to be 38 ± 8.6%.

Regarding `Cc1scc2c1N(C(=O)CN1CCN(C)CC1)c1ccccc1NC2=O` [Telenzepine dihydrochloride], the parasite growth is 133 ± 26%.

With `CNC(=O)[C@H]1O[C@@H](n2cnc3c(NCc4cccc(I)c4)nc(Cl)nc32)[C@H](O)[C@@H]1O`, the parasite growth came out at 120 ± 28%.

`Nc1ccc(-c2nc3ccc(-c4nc5ccc(N)cc5[nH]4)cc3[nH]2)cc1`: the parasite growth amounted to 89.6 ± 5.3%.

Regarding `CC(C)(CO)Cc1cc(C(C)(C)C)c(O)c(C(C)(C)C)c1`, the parasite growth turned out to be 192 ± 11%.

Regarding `NS(=O)(=O)c1cccc2c1c([N+](=O)[O-])cc1nc(O)c(O)nc12`, the parasite growth came out at 144 ± 9.6%.

The compound `O=C(O)COc1ccc(OCCNC[C@H](O)COc2ccccc2)cc1` [ICI 215,001 hydrochloride] yielded a parasite growth of 116 ± 14%.

`N[C@@H](CC(=O)Nc1ccc(Oc2cc(F)c(F)cc2Br)cc1)C(=O)O` gave a parasite growth of 149.3 ± 0.68%.

`C1CCC(N=C(NC23CC4CC(CC(C4)C2)C3)N2CCOCC2)CC1` had a parasite growth of 100 ± 31%.

In the case of `C=C1C(=O)O[C@H]2[C@H]1CC/C(C)=C/CC[C@@]1(C)O[C@@H]21` [Parthenolide], the parasite growth is 87.7 ± 4.2%.

For the compound `CC(C)SC(=N)N` [S-Isopropylisothiourea hydrobromide], the parasite growth is 97.1 ± 3.1%.

As to `Cc1nc2sccn2c(=O)c1CCN1CCC(=C(c2ccc(F)cc2)c2ccc(F)cc2)CC1` [Ritanserin], the parasite growth was determined as 123 ± 15%.

As for `COc1ccccc1N1CCN(CCCCN2C(=O)c3ccccc3C2=O)CC1` [NAN-190 hydrobromide], the parasite growth came to 133 ± 11%.

`Cc1c[nH]c(=O)n(CCCN2CCN(c3ccccc3OCC(F)(F)F)CC2)c1=O` came in with a parasite growth of 116 ± 6.9%.

Take `COCCOC(=O)C1=C(C)NC(C)=C(C(=O)OC/C=C/c2ccccc2)C1c1cccc([N+](=O)[O-])c1` (stereo not drawn) [Cilnidipine]: the parasite growth is 27.9 ± 21%.

Turning to `CC(C)[C@H](CO)Nc1nc(Nc2ccc(C(=O)O)c(Cl)c2)c2ncn(C(C)C)c2n1` [Purvalanol B], the parasite growth was found to be 141 ± 2.9%.

Compound `C[C@@H](CN1CC(=O)NC(=O)C1)N1CC(=O)NC(=O)C1` [Dexrazoxane hydrochloride] returned a parasite growth of 102 ± 13%.

`CCN1CCC[C@H]1CNC(=O)c1c(O)c(Cl)cc(Cl)c1OC` [Raclopride] had a parasite growth of 138 ± 25%.

The compound `CCOC(=O)c1cnc2c(cnn2CC)c1NN=C(C)C` [Etazolate hydrochloride] gave a parasite growth of 127 ± 21%.

Consider `CCOC(=O)c1ncn2c1CN(C)C(=O)c1cc(F)ccc1-2` [Flumazenil], for which the parasite growth stood at 84.5 ± 15%.

The compound `CC(C)(Oc1ccc(Cl)cc1)C(=O)O` [Clofibric acid] returned a parasite growth of 127 ± 43%.
